Compounds with a hit are over-represented: about 12% of the library has one in this group of screens.
CHX counter: Cycloheximide Counterscreen for Small Molecule Inhibitors of Shiga Toxin; cell reporter, cycloheximide protein synthesis inhibition counterscreen; max response, %; 12% of 300,000 active; in the data active = max response mostly above about 13%, no sharp cut-off; inactive = mostly below about 14%; note: read at 38.3 µM for the half of the compounds with a filed dose; 0% is about no effect
SARS PLP yeast: qHTS of Yeast-based Assay for SARS-CoV PLP. 0.19% of 330,000 active. Potency, µM (titrated, usually from 32.9 µM), for the others: at the top dose activity, positive = growth rescue, hits mostly activators. S. cerevisiae expressing SARS-CoV PLpro, growth rescue; note: potency is the fitted concentration of half-maximal effect; 0% is about no effect; nearly all actives have a fitted effect of over 55% in size
NS1 inh: qHTS Assay for Inhibitors of Influenza NS1 Protein Function; 0.4% of 270,000 active; Potency, µM (top dose mostly 46.1 µM), for inactives: at the highest dose activity, positive = more growth; note: potency is the fitted concentration of half-maximal effect; actives are rising curves; nearly all actives have a fitted effect of over 50% in size
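Read-out: OD600 growth recovery of NS1-expressing budding yeast. Cells grown overnight at 30C in -URA glucose medium, washed, resuspended and diluted 1:100 in 2% galactose assay medium, pH 6.0. Same strain lacking NS1 served as positive control.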
Shiga inhibitor: A qHTS for Small Molecule Inhibitors of Shiga Toxin. Vero cells, Shiga toxin protein synthesis inhibition reporter. inhibition, % at 38.7 µM. 9.2% of 290,000 active. AID 2315, 2010; in the data active = inhibition mostly above about 28%, no sharp cut-off; inactive = mostly below about 43%; note: 0% is about no effect
* = called active by the depositor; ? = inconclusive; . = not tested or not shown. Unless noted, calls come from the whole dose curve.

SMILES | CHX counter | SARS PLP yeast | NS1 inh | Shiga inhibitor
Cc1nc(N2CCC3(CC2)OCCO3)c2nnn(Cc3ccccc3F)c2n1 | 42.8* | -14.1% | -31.5% | 57.0*
COc1ccc(Cl)cc1NS(=O)(=O)c1cccc(C(=O)NCC(c2ccco2)N(C)C)c1 (stereo not given) | 10.3 | 5.0% | -0.8% | -13.4
O=C(O)c1ccc(N/N=C/c2ccc(OC(=O)c3ccccc3Cl)cc2)cc1 | 20.7* | 0.4% | -12.8% | 19.4
O=C(NCCO)c1ccc(CSc2nc3ccccc3[nH]2)cc1 | 17.4* | -29.3% | 5.7% | 18.5
C#Cc1cccc(NC(=O)c2ccc3c(c2)C(=O)N(Cc2cccnc2)C3=O)c1 | 38.8* | 4.6% | 12.6% | -11.9
O=C(Nc1ccc2c(c1)OCO2)c1ccc(Cl)cc1Cl | -2.2 | 0.7% | 4.9% | -11.9
CCn1ncc(N2CCOCC2)c(Cl)c1=O | 7.6 | -1.3% | -0.4% | 6.0
CN1C(=O)/C(=C/c2coc3ccc(O)cc3c2=O)SC1=S | -1.0 | 0.3% | -1.2% | -3.6
CN(C)CCC(=O)c1ccc2c(c1)OCO2 | 24.3* | -33.1% | -216.9% | 13.1
COC(=O)c1ccc(NC(=O)c2ccc3c(c2)OCO3)cc1 | 24.4* | -1.5% | -1.9% | 42.6*
CCC(=O)NCc1c(C)c(C)n(Cc2ccccc2)c1-n1cccc1 | 20.9 | 4.8% | . | -3.3
Nc1nonc1OCCc1ccccc1 | 11.6* | -3.2% | 2.5% | 35.5
N#Cc1c(/N=C/c2ccco2)sc2c1CCC2 | -1.2 | 0.1% | 2.2% | 8.5
O=C(Oc1coc(CSc2nnc(NC(=O)c3cccs3)s2)cc1=O)c1ccccc1 | -3.3 | 13.3% | 9.6% | -9.2
Cc1ccc(C(=O)Nc2nc3ccc(S(C)(=O)=O)cc3s2)o1 | 34.1* | -22.2% | -4.0% | 43.8*
C/C(=N\NC(=O)C(c1ccncc1)N1CCOCC1)c1ccc(Br)cc1 (stereo not given) | 0.4 | -2.2% | 0.1% | 10.0
COc1ccccc1-c1cc(C(=O)N2CCCc3ccccc32)no1 | 60.1* | -7.8% | . | 71.9*
COc1cc(/C=N/NC(=S)NC2CC3CC2C2C=CCC32)ccc1O (stereo not given) | 33.6* | -4.0% | 14.0% | 88.7
Cc1ccc(NC(=O)CSc2nnc(-c3ccc(S(=O)(=O)N4CCCC4)cc3)o2)cc1C | -7.3 | 10.9% | -2.7% | -19.0
Cc1cc(CNC(=O)COc2ccccc2F)c2ccccc2n1 | 36.9* | -0.8% | 2.5% | 86.7*
CC(=O)Nc1ccc(NC(=O)C(c2ccccc2)c2ccccc2)cc1 | 1.3 | -4.2% | 10.1% | -6.0
Cc1cc(/C=C2\SC(N)=NC2=O)c(C)n1-c1ccc(F)cc1 | 19.9* | 0.4% | -1.5% | 16.0
Cn1c(O)c(N=Nc2ccccc2[N+](=O)[O-])c2ccccc21 | 31.3* | -3.3% | 6.9% | 74.9*
O=C(Nc1ccnn1C1CCN(CCCC2CCCC2)CC1)c1ccccc1Cl | 0.9 | 0.3% | -3.2% | -8.3
COc1cc(Cl)c(C)cc1NC(=O)c1cc(S(=O)(=O)N(C)C)ccc1N1CCCC1 | -2.2 | -17.3% | 17.1% | -8.6
SMILES | CHX counter | SARS PLP yeast | NS1 inh | Shiga inhibitor
Cc1cccc(NC(=O)NCc2ccccn2)c1 | 26.7* | 0.7% | 1.3% | 51.3*
CCN(CCN1CCCC1)C(=O)c1cc(COc2ccccc2SC)on1 | 11.4 | 1.5% | 22.6% | -4.9
Cc1ccc(OCCN2C(=O)c3ccccc3C2=O)c([N+](=O)[O-])c1 | 63.5* | 13.8% | -0.1% | 106.5*
NS(=O)(=O)c1cc(C(=O)OC2CCOC2=O)ccc1Cl (stereo not given) | 1.0 | -2.4% | 15.2% | -2.1
COc1ccccc1C(=O)Nc1ccc2c(c1)CCCN2C(=O)c1cccs1 | 21.8 | -66.3% | -27.8% | 25.3
CCC/C=N/Nc1nc2ccccc2s1 | 34.6* | -2.1% | 2.8% | 107.7*
Cc1ccc(CN=C2Nc3ccccc3CS2)cc1 | 34.5* | 4.2% | -20.3% | 82.2*
CCOC(=O)c1cnc(SCCN2CCOCC2)nc1N | 18.3* | 0.6% | 5.3% | 33.9
Cc1nnc(NC(=O)Cn2cnc3c2c(=O)n(C)c(=O)n3C)s1 | -3.8 | -8.4% | 5.4% | 8.6
O=C(OCCN1CCCCC1)c1ccccc1Br | 35.4* | -1.5% | 1.9% | 39.6
C=CCN=C(NC#N)SCc1ccccc1 | -3.1 | -3.2% | 8.9% | -14.8
Cc1ccc(NC(=O)NC2CCCCCCC2)cc1C | 27.2 | 1.4% | 4.8% | 18.8
O=S1(=O)N[C@H]2CC[C@@H]3NS(=O)(=O)N[C@H]4CC[C@H](N1)N4S(=O)(=O)N23 | . | . | 4.4% | .
CC(=O)c1cccc(NC(=O)c2sc3nc4n(c(=O)c3c2C)CCCCC4)c1 | 15.9 | 0.4% | -3.3% | -3.9
Cc1ccc(NC(=O)COCC(=O)Nc2ccc(C)cc2)cc1 | -1.9 | -3.6% | -2.4% | -2.5
O=C(COc1ccccc1)N1CCCC1 | 12.4 | -0.6% | . | -9.6
O=C(Nc1ccccc1O)c1ccc(NC(=O)C2CC2)cc1 | 38.6* | -6.5% | 6.5% | 82.7*
COC(=O)c1ccc(CSc2nc3ccc(C)cc3[nH]2)o1 | 27.1* | -12.4% | -14.1% | 37.1*
Nc1ccccc1C(=O)Nc1nccs1 | 44.7* | -0.6% | 2.8% | 61.7*
Cc1ccc(NC(=O)c2ccc(S(=O)(=O)NCc3cccnc3)cc2)cc1C | 8.2 | 0.7% | 6.5% | 40.8
Cc1cc(C(C)(C)C)cc(C)c1COC(=O)CN1C(=O)NC2(CCCC2)C1=O | . | 4.5% | . | .
O=C(NCC(c1ccco1)N1CCc2ccccc2C1)c1ccc(Br)cc1 (stereo not given) | . | -1.1% | . | .
Cc1ccccc1NC(=S)NC(=O)C1CCCCC1 | 18.9* | 17.4% | 2.6% | 44.7
Cc1c(Cl)ccc2sc(NC(=O)c3ccco3)nc12 | 67.0* | -20.7% | -41.2% | 83.3*
Cc1nn(-c2ccc(F)cc2)c(Cl)c1/C=N/NC(=O)c1ccc(O)cc1 | 20.1* | 2.5% | . | 61.1*
SMILES | CHX counter | SARS PLP yeast | NS1 inh | Shiga inhibitor
O=S(=O)(NCc1csc(-c2cccs2)n1)c1cccs1 | 17.5* | -0.9% | -6.1% | 53.0*
CC1=NNC(=O)C1CCC(=O)N/N=C/C(Br)=C/c1ccccc1 (stereo not given) | 15.2 | -53.1% | 2.9% | -1.5
CC(C)(C)c1ccc(/C=N/NC(=O)C2CCCC2)cc1 | 50.6* | -9.5% | -38.7% | 132.9*
O=S(=O)(c1ccc(NC(=S)Nc2ccc3c(c2)OCO3)cc1)N1CCOCC1 | 36.7* | -20.9% | 10.5% | 63.6*
O=c1[nH]c2cc3c(cc2cc1CN(Cc1ccccc1)Cc1nnnn1Cc1ccco1)OCCO3 | 3.1 | 9.8% | -14.8% | 48.4
COc1ccc(S(=O)(=O)N2CCC(C(=O)Oc3ccc(C)cc3)CC2)cc1OC | . | -1.7% | . | .
CCCOc1ccc(/C(O)=C2/C(=O)C(=O)N(CCCn3ccnc3)C2c2ccco2)cc1 (stereo not given) | 27.6* | -1.1% | 10.5% | 28.2
COc1ccc(C(=O)c2sc3nc(-c4ccc(OC)cc4)ccc3c2N)cc1 | 22.0* | 13.7% | 13.5% | 39.8
Cc1ccccc1C(=O)c1cccn1CC(=O)NCCCN1CCc2ccccc2C1 | 10.3 | 2.2% | . | 14.2
